About 2,900 (47%) of roughly 6,200 compounds were called active. So high a share suggests a set chosen from earlier hits. The list shows a part of the results. Values without a mark were called inactive. No stated cut-off is given here; in the data, active means inhibition above about 50%; inactive means the rest.
Test: Mycobacterium tuberculosis growth inhibition, primary screen (AID 1259343)
Details: inhibition: at 10 µM, stronger effect = higher value; outcome: 10 uM

| SMILES | inhibition |
| --- | --- |
| O=C(Nc1ccc(Oc2ccccc2F)cc1)C1CCN(C(=O)C2=CCCC2)CC1 | 90.8% (active) |
| c1ccc2sc(CSc3ncnc4sccc34)nc2c1 | 35% |
| CCNc1nc(C(=O)N2CC3CCCC3C2)cs1 (stereo unspecified) | 27.6% |
| CC(NC(=O)COc1ccccc1F)C1CC2CCC1C2 (stereo unspecified) | 95.6% (active) |
| Cc1ccc(S(=O)(=O)Nc2ccc(Br)cc2Br)c(C)c1 | 50.7% (active) |
| CC(C)CC(NC(=O)c1ccc(Cl)cc1Cl)C(=O)Nc1ncn[nH]1 (stereo unspecified) | 3.98% |
| Cc1ccc(-c2c[nH]n3c(=O)cc(C(C)(C)C)nc23)cc1 | 98.8% (active) |
| Fc1ccccc1CC1CCN(Cc2nc(-c3cccs3)no2)CC1 | 83.9% (active) |
| COc1cc(NC(=O)C(C)Oc2ccc(F)c(F)c2)cc(OC)c1 (stereo unspecified) | 34.5% |
| CC1(C)CC2CC(C)(CN2C(=S)NC(=O)c2cccs2)C1 (stereo unspecified) | 96.2% (active) |
| O=C(Cc1cc(-c2cc3ccccc3o2)on1)Nc1ccon1 | 18.9% |
| O=C(c1ccc2ccccc2c1)C1CCCN(S(=O)(=O)Cc2ccccc2)C1 (stereo unspecified) | 23.8% |
| CCNC(=S)n1ncc(C(=O)OCC)c1N | -17% |
| Cc1cc(Cn2ccnc2-c2cc3ccc(F)cc3[nH]c2=O)on1 | -7.89% |
| O=S(=O)(/C=C/c1ccc(Cl)cc1)Oc1ccc(F)c(F)c1 | 92.7% (active) |
| N#CC1CCN(C(=O)Nc2ccc(OCC3CCCCC3)cc2)CC1 | 40% |
| Cn1nnc2c(=O)n(Cc3ccc(C(F)(F)F)cc3)cnc21 | 45.7% |
| C=CCOc1ccc(-c2ccc(C#N)cc2)cc1 | -10.6% |
| CCc1ccc(S(=O)(=O)Nc2cccc(-c3nc4cccnc4s3)c2C)s1 | 62.5% (active) |
| CC(OC(=O)c1cc(Cl)c(O)c(Cl)c1)c1ccc(F)cc1 (stereo unspecified) | 45.8% |
| Cc1ccc(C(=O)OCc2cc(C)on2)c(O)c1 | -29.5% |
| O=C(NCC1COc2ccccc2O1)N1CCN(c2ccc(F)cc2)CC1 (stereo unspecified) | 26.7% |
| C=CCN1C(=O)C(=O)N(CC(=O)c2cc(C)n(CCCOC)c2C)C1=O | -11.2% |
| CN(C)c1ccc2cc(NC(=O)C3CC(=O)N(C4CCCC4)C3)ccc2n1 (stereo unspecified) | 87.7% (active) |
| Cc1ccc(CNc2nccn(-c3cc(C)cc(C)c3)c2=O)cc1 | 53.9% (active) |
| Cc1ccc(-c2n[nH]c(=S)n2N=Cc2ccccc2)cc1 | 55.7% (active) |

| SMILES | inhibition |
| --- | --- |
| O=C(COc1c(F)c(F)cc(F)c1F)c1ccc[nH]1 | 65.2% (active) |
| Cc1cccc(/C=C/c2nc(-c3cc(C(=O)O)co3)cs2)c1 | 42.9% |
| COc1ccc(-n2ccnc(SCc3ccc(F)cc3)c2=O)cc1 | 76.6% (active) |
| Cc1nnc(Sc2cc(=O)oc3ccccc23)s1 | 99.2% (active) |
| Cc1ccc(NS(=O)(=O)c2cccc(C(F)(F)F)c2)c([N+](=O)[O-])c1 | 77.1% (active) |
| CC(NC(=O)c1ccc(Br)o1)c1ccc(Cl)s1 (stereo unspecified) | -46.6% |
| Cc1noc(CNc2cc(Cl)ccc2Oc2ccccc2)n1 | 33.9% |
| Brc1ccccc1CNCC1COc2ccccc2O1 (stereo unspecified) | -26.4% |
| COc1cccc(F)c1OCc1nc(CC2CC2)no1 | -44.2% |
| O=C(c1cccc(OC(F)F)c1)N1CCN(Cc2ccc(-c3noc(-c4ccco4)n3)cc2)CC1 | 91.3% (active) |
| CCCc1cc(=O)[nH]c(-n2nc(C)cc2C)n1 | 6.1% |
| Cc1nc2cc(NC(=O)C3CCCN(C(=O)OC(C)(C)C)C3)ccc2o1 (stereo unspecified) | 82.6% (active) |
| COc1ccc2c(c1)CC(C(=O)N(C)Cc1ccco1)CO2 (stereo unspecified) | -34.5% |
| Cc1ccc(C(=O)O)cc1OCc1csc(Br)c1 | 7.03% |
| CN1CC2([N+](=O)[O-])C=C(Oc3ccc(F)cc3)CC([N+](=O)[O-])(C1)C2 (stereo unspecified) | 94.6% (active) |
| C/C(=C/C(=O)NCCc1ccccc1F)CCc1ccccc1 | 23.7% |
| CCc1ccc(-c2noc(CSc3nnc(-c4ccc5c(c4)OCO5)o3)n2)cc1 | -23.7% |
| C=C(C)CNC(=S)NN=C(C)c1ccc(Cl)s1 | 102% (active) |
| COCc1ccc(C(=O)N2CCCC(Nc3ccc(C(C)C)cc3)C2)s1 (stereo unspecified) | 21.9% |
| O=[N+]([O-])c1ccc2[nH]c(=S)sc2c1 | -16.1% |
| O=C(O)c1csc(-c2cnn(-c3ccccc3)n2)n1 | 33.6% |
| CN(Cc1ccc(F)cc1F)C(=O)NCc1ccccc1 | 93% (active) |
| O=C(Nc1ccc(-c2cscn2)cc1)C1CCCN(C(=O)c2cccs2)C1 (stereo unspecified) | 58.2% (active) |
| CC(OC1CC(=O)CC2C(=O)c3ccccc3C(=O)C12)c1ccccc1 (stereo unspecified) | 94.3% (active) |
| Cc1ccc(C)c(-c2cc(C(=O)NCCC(=O)NCc3ccc(F)cc3)no2)c1 | 71.3% (active) |
| Cc1cc(C)c(CN2CCC(CO)(CCOc3ccccc3)CC2)cc1C | 17.3% |

| SMILES | inhibition |
| --- | --- |
| Cc1cc(=O)[nH]c(-n2nc(C3CC3)cc2NC(=O)c2ccc(C(F)(F)F)cc2)n1 | 99.9% (active) |
| COc1ccccc1OS(=O)(=O)CCS(=O)(=O)c1ccc(Cl)cc1 | 33.8% |
| O=C(Nc1nc2ccc3ccccc3c2s1)c1ccccc1 | 61.4% (active) |
| O=C(C1=C(O)C(=O)N(c2ncccn2)C1c1ccc(Cl)c(Cl)c1)c1ccco1 (stereo unspecified) | -2.77% |
| COc1ccc(OCC(=O)Nc2cc(C3CC3)nn2-c2nc(C)cc(=O)[nH]2)cc1 | -5.9% |
| CCCc1ccc(C(O)c2ncc(-c3ccccc3C)[nH]2)cc1 (stereo unspecified) | 78% (active) |
| COC(=O)CSc1nnc(N2CCN(c3ccccc3)CC2)s1 | 75.5% (active) |
| O=C(NC1CCC(c2ccccc2)CC1)c1n[nH]c2ccccc12 (stereo unspecified) | 25.1% |
| COc1ccc(-c2noc(CSc3nnc(-c4ccc5c(c4)OCO5)o3)n2)cc1OC | 78.9% (active) |
| Cc1cccc2c3c(ccc12)C1=C(C(=O)C3=O)C(C)CO1 (stereo unspecified) | 82.3% (active) |
| CCc1nnc(NC(=O)C2CC2)s1 | 68.7% (active) |
| Cc1cccc2sc(NC(=O)C3CC4CCC3C4)nc12 (stereo unspecified) | 85.8% (active) |
| CN(C)N=Nc1nc[nH]c1C(N)=O | 70% (active) |
| COc1cccc(Nc2nc(C(N)Cc3ccc(C(F)(F)F)cc3)cs2)n1 (stereo unspecified) | 75.8% (active) |
| Oc1ccc(F)cc1C1=NNC(c2ccc(Cl)cc2)C1 (stereo unspecified) | 60.6% (active) |
| CCC(Sc1ncnc2c1nnn2-c1ccc(OC)cc1)C(=O)OC (stereo unspecified) | -33.3% |
| CNC(=O)C1CCN(C(=O)COc2ccc(Oc3ccc(C)cc3)cc2)CC1 | -12.7% |
| Cc1cccc(N2CCC(=NC(N)=S)N2)c1 | 33.7% |
| CN(Cc1ccc(Cl)cc1)c1nccc(-c2cc(C(=O)O)ccn2)n1 | 17.6% |
| C(=NNc1ccc2ccccc2n1)c1cccs1 | 39.2% |
| CC(C)c1ccc(C=c2sc(=CC(=O)C(C)(C)C)[nH]c2=O)cc1 | 92.9% (active) |
| O=C(Nc1nnc(C2CC2)s1)N1CCC(Cc2cccc(F)c2)CC1 | -2.76% |
| CC(C)CSc1nnc(SCC(=O)Nc2ccc(C#N)cc2)s1 | -25.3% |
| COC(=O)CSCCOc1ccc(OCCSCC(=O)OC)cc1 | 88.5% (active) |
| Cc1cc(=O)[nH]c(-n2nc(C)cc2NC(=O)C2c3ccccc3Oc3ccccc32)n1 | 100% (active) |
| CC(=O)Nc1ccc(C(=O)NC2CCC3CCCCC3C2)cc1 (stereo unspecified) | -37.5% |

| SMILES | inhibition |
| --- | --- |
| CC(C)Cn1c(CN(C)Cc2ncc[nH]2)nc2ccccc21 | 29.8% |
| Cc1cc(Cl)ccc1C(=O)C1CCCN(Cc2ccc(C#CCCO)cc2)C1 (stereo unspecified) | 77.5% (active) |
| CCc1c(C)nc(-n2nc(C)cc2NC(=O)c2ccccc2C(F)(F)F)[nH]c1=O | 101% (active) |
| CO[C@H]1C=CO[C@@]2(C)Oc3c(C)c(O)c4c(O)c(c5c(nc6cc(C)ccn65)c4c3C2=O)NC(=O)C(C)=CC=C[C@H](C)[C@H](O)[C@@H](C)[C@@H](O)[C@@H](C)[C@H](OC(C)=O)[C@@H]1C | 98.5% (active) |
| CCCS(=O)(=O)NCc1nc(NCCCc2ccccc2)c2ccccc2n1 | 33.8% |
| Cc1ccc(NC(=O)c2csc(NS(=O)(=O)c3cccs3)n2)cc1F | 28.6% |
| Clc1ccc(-c2noc(CSc3nncs3)n2)cc1 | -30.4% |
| Cc1ccccc1CN1CCN2C(C(=O)Nc3ccc(-n4cccc4)cc3)=COC2=NC1=O | 88.2% (active) |
| CCCc1cnc(-c2ccc(C)c3ncccc23)nc1 | 8.84% |
| O=C(Nc1ncccc1OC(F)F)c1cncc(Br)c1 | 89.3% (active) |
| Cc1nnc(NC(=O)C(C)SC(F)(F)F)s1 (stereo unspecified) | 91.5% (active) |
| CCOc1ccc(-c2ccnc(N3CCN(C(=O)C(=O)OC)CC3)n2)cc1 | 53.2% (active) |
| N#Cc1ccc(C=Nn2c(-c3ccc(F)cc3)csc2=Nc2cccnc2)cc1 | 97.7% (active) |
| C=CCNC(=S)Nc1ccc(Cl)c(Cl)c1 | 21.1% |
| C=CCn1c(=NC(=O)c2ccc(OC)cc2)sc2cccc(OC)c21 | 39.7% |
| O=C(Cc1csc(NC(=O)NC2CCCCC2)n1)Nc1ccccc1Oc1ccccc1 | -3.55% |
| Nc1[nH]n(-c2ccccc2)c(=O)c1N=Nc1ccc2ncsc2c1 | -3.23% |
| COc1ccc(NCc2ccc(OC)c(Br)c2)cn1 | -17.8% |
| O=C(Nc1cccc(OCc2ccccn2)c1)C1CC1 | 18.7% |
| O=C(N=C1N=C2N=CC=CN2Cc2ccccc21)Nc1ccc(Cl)c(Cl)c1 | 88% (active) |
| NC(=S)c1cc2ccccc2oc1=O | 101% (active) |
| O=C(Cc1cnn(-c2ccccc2)c1)NCC1CCCCC1 | 45% |
| CCOc1ccc(C2CC(c3ccc(F)cc3)=NN2C(=O)CN(C)C2CCCCC2)cc1 (stereo unspecified) | -49.7% |

Reference: PubChem BioAssay AID1259343 (VanderVen Lab, College of Veterinary Medicine, Cornell …, 2017)
